Source: PubChem BioAssay AID1159580 (chemical genetic matrix, 2015)
The whole screen tested about 5,500 compounds, of which about 2,000 (36%) were called active. Another 18% or so got no clear call; they are omitted. Cut-off read from the data, not from the text of the source: active = normalized growth mostly below about 0.91 (no sharp cut-off); inconclusive = no clear call, values can overlap the other calls; inactive = mostly above about 0.92. This is one part of the list.

Experiment: chemical genetic growth profiling, strain panel (AID 1159580);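 note: tested at 20 µM; growth read once vehicle control cultures reached saturation at 30 °C; 1 = growth at the plate median or of vehicle wells; lower values mean less growth of the strain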
Conditions: S. cerevisiae deletion strains, growth OD

Measured: normalized growth

O=C(O)c1ccc2c(c1)OCO2
inactive: locus YAL021C, strain ccr4, stronger effect = lower value 1.01 | locus YAL026C, strain drs2, stronger effect = lower value 0.983 | locus YAL030W, strain snc1, stronger effect = lower value 1.01 | locus YBL061C, strain skt5, stronger effect = lower value 1 | locus YBR009C, strain hhf1, stronger effect = lower value 0.997 | locus YBR023C, strain chs3, stronger effect = lower value 1.01 | locus YBR171W, strain sec66, stronger effect = lower value 0.992 | locus YBR231C, strain swc5, stronger effect = lower value 1.01 | locus YBR279W, strain paf1, stronger effect = lower value 1.01 | locus YCL011C, strain gbp2, stronger effect = lower value 0.979 | locus YCL016C, strain dcc1, stronger effect = lower value 1.01 | locus YCL061C, strain MRC1, stronger effect = lower value 0.984 | locus YCL069W, strain vba3, stronger effect = lower value 0.984 | locus YCR088W, strain abp1, stronger effect = lower value 0.984 | locus YDL005C, strain med2, stronger effect = lower value 1.01 | locus YDL040C, strain nat1, stronger effect = lower value 1.01 | locus YDR001C, strain nth1, stronger effect = lower value 0.982 | locus YDR069C, strain doa4, stronger effect = lower value 1.02 | locus YDR137W, strain rgp1, stronger effect = lower value 1.01 | locus YDR159W, strain sac3, stronger effect = lower value 0.98 | locus YDR195W, strain ref2 1.02 | locus YDR297W, strain sur2, stronger effect = lower value 1.01 | locus YDR334W, strain swr1, stronger effect = lower value 0.994 | locus YDR335W, strain msn5, stronger effect = lower value 1.01 | locus YDR392W, strain spt3, stronger effect = lower value 0.979 | locus YEL003W, strain gim4, stronger effect = lower value 0.98 | locus YEL037C, strain rad23, stronger effect = lower value 0.987 | locus YEL061C, strain CIN8 (second series), stronger effect = lower value 0.988 | locus YER015W, strain faa2, stronger effect = lower value 0.997 | locus YER016W, strain bim1, stronger effect = lower value 1.01 | locus YER111C, strain swi4, stronger effect = lower value 0.978 | locus YER155C, strain BEM2 (second series), stronger effect = lower value 0.992 | locus YFR010W, strain ubp6, stronger effect = lower value 0.994 | locus YGL167C, strain pmr1, stronger effect = lower value 1.02 | locus YGL173C, strain kem1, stronger effect = lower value 1.01 | locus YGL227W, strain vid30, stronger effect = lower value 0.973 | locus YGL240W, strain doc1, stronger effect = lower value 0.998 | locus YGL253W, strain hxk2, stronger effect = lower value 1.01 | locus YHR013C, strain ard1, stronger effect = lower value 1.05 | locus YHR027C, strain rpn1, stronger effect = lower value 1.03 | locus YHR142W, strain chs7, stronger effect = lower value 1 | locus YJL092W, strain hpr5, stronger effect = lower value 0.985 | locus YJL095W, strain BCK1 (second series), stronger effect = lower value 1.02 | locus YJL115W, strain asf1, stronger effect = lower value 0.994 | locus YJL129C, strain trk1, stronger effect = lower value 0.998 | locus YJL154C, strain vps35, stronger effect = lower value 0.989 | locus YJL164C, strain tpk1, stronger effect = lower value 1 | locus YJL166W, strain qcr8, stronger effect = lower value 1.02 | locus YJL187C, strain SWE1, stronger effect = lower value 1.02 | locus YKL160W, strain elf1, stronger effect = lower value 1 | locus YKR026C, strain gcn3, stronger effect = lower value 0.983 | locus YKR091W, strain srl3, stronger effect = lower value 1.01 | locus YLL001W, strain dnm1, stronger effect = lower value 1.01 | locus YLL026W, stronger effect = lower value 1.01 | locus YLL041C, strain sdh2, stronger effect = lower value 1 | locus YLR027C, strain aat2, stronger effect = lower value 1 | locus YLR221C, strain rsa3, stronger effect = lower value 0.999 | locus YLR258W, strain gsy2, stronger effect = lower value 1 | locus YLR262C, strain YPT6 (second series), stronger effect = lower value 1.01 | locus YLR320W, strain mms22, stronger effect = lower value 1.03 | locus YLR342W, strain FKS1, stronger effect = lower value 1.05 | locus YLR357W, strain rsc2, stronger effect = lower value 1.09 | locus YLR370C, strain arc18, stronger effect = lower value 1.01 | locus YLR384C, strain iki3, stronger effect = lower value 1.01 | locus YML120C, strain ndi1, stronger effect = lower value 1.01 | locus YMR058W, strain fet3, stronger effect = lower value 0.997 | locus YMR125W, strain sto1, stronger effect = lower value 1.07 | locus YMR129W, stronger effect = lower value 1 | locus YMR205C, strain PFK2, stronger effect = lower value 1.01 | locus YMR231W, strain pep5, stronger effect = lower value 1.01 | locus YNL071W, strain lat1, stronger effect = lower value 1.01 | locus YNL209W, strain ssb2, stronger effect = lower value 1.01 | locus YNL248C, strain rpa49, stronger effect = lower value 1.02 | locus YNL322C, strain KRE1 (second series), stronger effect = lower value 0.991 | locus YNR049C, strain mso1, stronger effect = lower value 1.01 | locus YOR001W, strain rrp6, stronger effect = lower value 0.994 | locus YOR070C, strain gyp1, stronger effect = lower value 0.999 | locus YOR080W, strain dia2, stronger effect = lower value 1.01 | locus YOR083W, strain WHI5, stronger effect = lower value 1 | locus YOR106W, strain vam3, stronger effect = lower value 1 | locus YOR265W, strain rbl2, stronger effect = lower value 1 | locus YOR270C, strain vph1, stronger effect = lower value 1.05 | locus YOR290C, strain snf2, stronger effect = lower value 0.967 | locus YPL051W, strain arl3, stronger effect = lower value 1.01 | locus YPL078C, strain atp4, stronger effect = lower value 0.995 | locus YPL106C, strain sse1, stronger effect = lower value 1 | locus YPL240C, strain hsp82, stronger effect = lower value 1.01
